# Assay results from PubChem BioAssay (Tox21).
# Inconclusive results are not listed. Where a call stands in place of a potency, no number is given. Activity calls are given as the source filed them. The call rests on the fitted dose curve; in most records, active means well fitted curve in the direction sought with a large enough effect in the repeat runs; inconclusive means weak or mixed curves; inactive means no such curve, though single readings can be large; an effect the other way counts as inactive or inconclusive.
# Biological target: Luciferin 4-monooxygenase (Photinus pyralis) (UniProt P08659)
# Sequence (P08659 whole entry, looked up): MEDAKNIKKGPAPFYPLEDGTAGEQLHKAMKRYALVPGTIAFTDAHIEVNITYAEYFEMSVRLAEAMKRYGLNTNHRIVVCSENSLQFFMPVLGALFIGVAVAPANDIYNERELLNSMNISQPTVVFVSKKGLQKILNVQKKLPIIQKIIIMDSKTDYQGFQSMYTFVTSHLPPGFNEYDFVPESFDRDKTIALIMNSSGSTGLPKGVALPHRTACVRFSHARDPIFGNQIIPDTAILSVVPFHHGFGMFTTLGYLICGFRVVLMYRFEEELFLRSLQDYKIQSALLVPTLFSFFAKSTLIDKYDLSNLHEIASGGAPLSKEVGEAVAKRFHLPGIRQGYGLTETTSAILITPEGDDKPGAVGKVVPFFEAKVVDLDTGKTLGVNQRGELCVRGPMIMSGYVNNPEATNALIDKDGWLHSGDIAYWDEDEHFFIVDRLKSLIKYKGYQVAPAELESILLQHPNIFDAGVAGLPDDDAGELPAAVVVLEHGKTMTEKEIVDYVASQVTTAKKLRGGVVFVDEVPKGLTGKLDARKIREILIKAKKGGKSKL
# Assay: qHTS assay to identify small molecule inhibitors of firefly luciferase (AID 1224835); further: nearly all actives have a fitted effect of over 25% in size
# Conditions: purified P. pyralis luciferase, luminescence inhibition; series mostly up to 115 µM
# Summary of the method: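 Inhibition of purified Photinus luciferase is measured by luminescence. Substrate levels (D-luciferin, ATP) sit at their KM values. Each compound is tested in a concentration series.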
row,Compound,Potency
1,CO/N=C(\C(=O)N[C@@H]1C(=O)N2C(C(=O)O)=C(CSc3nc(=O)c(O)nn3C)CS[C@H]12)c1csc(N)n1,inactive
2,COc1ccc2cc1Oc1cc3c(cc1OC)CC[N+](C)(C)[C@H]3Cc1ccc(cc1)Oc1c(OC)c(OC)cc3c1[C@@H](C2)[N+](C)(C)CC3,inactive
3,CCCC(C)C(=O)OCC (stereo not given),inactive
4,O=C(CO)[C@@H](O)[C@H](O)[C@@H](O)CO,inactive
5,CC(C)(C)c1ccc(-c2ccc(C(C)(C)C)cc2)cc1,inactive
6,CCOC(=O)C(=O)CCCCCCl,inactive
7,Nc1ccncc1N,inactive
8,OCCCCCO,inactive

# System: not listed separately
# Assay: qHTS assay to identify small molecule agonists of the constitutive androstane receptor (CAR) signaling pathway - cell viability counter screen (AID 1224836); further: nearly all actives have a fitted effect of over 45% in size
# Conditions: HepG2-CYP2B6-hCAR viability, CellTiter-Fluor, 23 h, PK11195 added to every well; series mostly up to 92.4 µM
# Summary of the method: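 Compound titrations (15 concentrations) went onto HepG2-CYP2B6-hCAR cells 4 h after seeding, alongside PK11195 at a final 0.75 uM; a 23 h, 37 C/5% CO2 incubation preceded CellTiter-Fluor viability measurement.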
row,Compound,outcome
1,CC(=O)c1ccc2ccccc2c1,inactive
2,CCCCc1nc(Cl)c(CO)n1Cc1ccc(-c2ccccc2-c2nn[nH]n2)cc1,inactive
3,NO,inactive
4,COC(=O)Nc1ccc(Cl)c(Cl)c1,inactive
5,NC(=O)N1c2ccccc2CC(=O)c2ccccc21,inactive
6,CC1=CC(=O)[C@H]2C[C@@H]1C2(C)C,inactive
7,CC(C)(N)C#N,inactive
8,O=C(O)c1cn(C2CC2)c2cc(N3CCNCC3)c(F)cc2c1=O,inactive
9,CO/N=C(\C(=O)N[C@@H]1C(=O)N2C(C(=O)O)=C(CSc3nc(=O)c(O)nn3C)CS[C@H]12)c1csc(N)n1,inactive
10,O=S(=O)(O)c1cccc2ccccc12,inactive
11,COc1ccc2cc1Oc1cc3c(cc1OC)CC[N+](C)(C)[C@H]3Cc1ccc(cc1)Oc1c(OC)c(OC)cc3c1[C@@H](C2)[N+](C)(C)CC3,inactive
12,CCCC(C)C(=O)OCC (stereo not given),inactive
13,COc1c(N2CCNC(C)C2)c(F)cc2c(=O)c(C(=O)O)cn(C3CC3)c12 (stereo not given),inactive
14,CC(=O)OCC(=O)[C@@]1(O)[C@H](C)C[C@H]2[C@@H]3CCC4=CC(=O)C=C[C@]4(C)[C@@]3(F)[C@@H](O)C[C@@]21C,inactive
15,Nc1ccccn1,inactive
16,O=C(CO)[C@@H](O)[C@H](O)[C@@H](O)CO,inactive
17,CCC(C)(CN(C)C)OC(=O)c1ccccc1 (stereo not given),inactive
18,O=C(O)CNC(=O)c1ccc(CO)o1,inactive

row,Compound,outcome
1,Cc1ccc(C(=O)Nc2ccc(S(=O)(=O)O)c3cc(S(=O)(=O)O)cc(S(=O)(=O)O)c23)cc1NC(=O)c1cccc(NC(=O)Nc2cccc(C(=O)Nc3cc(C(=O)Nc4ccc(S(=O)(=O)O)c5cc(S(=O)(=O)O)cc(S(=O)(=O)O)c45)ccc3C)c2)c1,inactive
2,CCCCS(=O)(=O)N[C@@H](Cc1ccc(OCCCCC2CCNCC2)cc1)C(=O)O,inactive
3,COc1ccnc(CS(=O)c2nc3cc(OC(F)F)ccc3[nH]2)c1OC (stereo not given),inactive
4,NC(CCC(=O)O)C(=O)O (stereo not given),inactive
5,CC1(C)[C@@H]2CC[C@@]1(C)[C@H](O)C2,inactive
6,CC(=O)c1ccccc1[N+](=O)[O-],inactive
7,CC(C)(C)c1ccc(-c2ccc(C(C)(C)C)cc2)cc1,inactive
8,c1ccc2sc(SN3CCOCC3)nc2c1,inactive
9,CCOC(=O)COc1cc(-n2ncc(C(F)(F)F)c(C)c2=O)c(F)cc1Cl,inactive
10,CCN[C@H]1C[C@H](C)S(=O)(=O)c2sc(S(N)(=O)=O)cc21,inactive
11,COc1cc(-c2ccc(=O)[nH]n2)ccc1OC(F)F,inactive
12,CCOC(=O)C(=O)CCCCCCl,inactive
13,CCN1CCOCC1,inactive
14,C[C@H]1[C@H](NC(=O)/C(=N/OC(C)(C)C(=O)O)c2csc(N)n2)C(=O)N1S(=O)(=O)O (stereo in doubt),inactive
15,Cc1c(N)c(=O)n(-c2ccccc2)n1C,inactive
16,Nc1ccncc1N,inactive
17,C[N+](C)(CCOc1ccccc1)Cc1cccs1,inactive
18,OCCCCCO,inactive

# System: not listed separately
# Assay: qHTS assay to identify small molecule antagonists of the constitutive androstane receptor (CAR) signaling pathway - cell viability counter screen (AID 1224837); further: nearly all actives have a fitted effect of over 45% in size
# Conditions: HepG2-CYP2B6-hCAR viability, CellTiter-Fluor, 23 h, co-treated with 50 nM CITCO; series mostly up to 92.4 µM
# Summary of the method: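 CITCO at 50 nM final was added alongside compounds (15 concentrations) to double-stable hCAR/CYP2B6-2.2kb HepG2 cells. Following 23 hr at 37 C, cell viability was quantified by CellTiter-Fluor fluorescence intensity.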
row,Compound,outcome
1,CC(=O)c1ccc2ccccc2c1,inactive
2,CCCCc1nc(Cl)c(CO)n1Cc1ccc(-c2ccccc2-c2nn[nH]n2)cc1,inactive
3,NO,inactive
4,COC(=O)Nc1ccc(Cl)c(Cl)c1,inactive
5,NC(=O)N1c2ccccc2CC(=O)c2ccccc21,inactive
6,CC1=CC(=O)[C@H]2C[C@@H]1C2(C)C,inactive
7,CC(C)(N)C#N,inactive
8,O=C(O)c1cn(C2CC2)c2cc(N3CCNCC3)c(F)cc2c1=O,inactive
9,CO/N=C(\C(=O)N[C@@H]1C(=O)N2C(C(=O)O)=C(CSc3nc(=O)c(O)nn3C)CS[C@H]12)c1csc(N)n1,inactive
10,O=S(=O)(O)c1cccc2ccccc12,inactive
11,COc1ccc2cc1Oc1cc3c(cc1OC)CC[N+](C)(C)[C@H]3Cc1ccc(cc1)Oc1c(OC)c(OC)cc3c1[C@@H](C2)[N+](C)(C)CC3,inactive
12,CCCC(C)C(=O)OCC (stereo not given),inactive
13,COc1c(N2CCNC(C)C2)c(F)cc2c(=O)c(C(=O)O)cn(C3CC3)c12 (stereo not given),inactive
14,CC(=O)OCC(=O)[C@@]1(O)[C@H](C)C[C@H]2[C@@H]3CCC4=CC(=O)C=C[C@]4(C)[C@@]3(F)[C@@H](O)C[C@@]21C,inactive
15,Nc1ccccn1,inactive
16,O=C(CO)[C@@H](O)[C@H](O)[C@@H](O)CO,inactive
17,CCC(C)(CN(C)C)OC(=O)c1ccccc1 (stereo not given),inactive
18,O=C(O)CNC(=O)c1ccc(CO)o1,inactive

row,Compound,outcome
1,Cc1ccc(C(=O)Nc2ccc(S(=O)(=O)O)c3cc(S(=O)(=O)O)cc(S(=O)(=O)O)c23)cc1NC(=O)c1cccc(NC(=O)Nc2cccc(C(=O)Nc3cc(C(=O)Nc4ccc(S(=O)(=O)O)c5cc(S(=O)(=O)O)cc(S(=O)(=O)O)c45)ccc3C)c2)c1,inactive
2,CCCCS(=O)(=O)N[C@@H](Cc1ccc(OCCCCC2CCNCC2)cc1)C(=O)O,inactive
3,COc1ccnc(CS(=O)c2nc3cc(OC(F)F)ccc3[nH]2)c1OC (stereo not given),inactive
4,NC(CCC(=O)O)C(=O)O (stereo not given),inactive
5,CC1(C)[C@@H]2CC[C@@]1(C)[C@H](O)C2,inactive
6,CC(=O)c1ccccc1[N+](=O)[O-],inactive
7,CC(C)(C)c1ccc(-c2ccc(C(C)(C)C)cc2)cc1,inactive
8,c1ccc2sc(SN3CCOCC3)nc2c1,inactive
9,CCOC(=O)COc1cc(-n2ncc(C(F)(F)F)c(C)c2=O)c(F)cc1Cl,inactive
10,CCN[C@H]1C[C@H](C)S(=O)(=O)c2sc(S(N)(=O)=O)cc21,inactive
11,COc1cc(-c2ccc(=O)[nH]n2)ccc1OC(F)F,inactive
12,CCOC(=O)C(=O)CCCCCCl,inactive
13,CCN1CCOCC1,inactive
14,C[C@H]1[C@H](NC(=O)/C(=N/OC(C)(C)C(=O)O)c2csc(N)n2)C(=O)N1S(=O)(=O)O (stereo in doubt),inactive
15,Cc1c(N)c(=O)n(-c2ccccc2)n1C,inactive
16,Nc1ccncc1N,inactive
17,C[N+](C)(CCOc1ccccc1)Cc1cccs1,inactive
18,OCCCCCO,inactive
